Results from PubChem BioAssay (Tox21).
Records with an inconclusive call do not appear. Active and inactive are the calls of the source. Unless noted, calls come from the whole dose curve.

Experiments:
[1] = Nuclear factor erythroid 2-related factor 2/antioxidant responsive element (Nrf2/ARE) small molecule agonists: luciferase reporter gene qHTS assay in human keratinocytes (AID 1919969); note: nearly all actives have a fitted effect of over 35% in size; note: potency is the fitted concentration of half-maximal effect
[2] = target: Gonadotropin-releasing hormone receptor (Homo sapiens) (UniProt P30968); test: Human gonadotropin-releasing hormone receptor (GnRHR) small molecule agonists, calcium flux assay in GnRHR-HEK293 cells (AID 1920063); note: nearly all actives have a fitted effect of over 35% in size
Sequence of Gonadotropin-releasing hormone receptor (Homo sapiens) (P30968 whole entry, looked up): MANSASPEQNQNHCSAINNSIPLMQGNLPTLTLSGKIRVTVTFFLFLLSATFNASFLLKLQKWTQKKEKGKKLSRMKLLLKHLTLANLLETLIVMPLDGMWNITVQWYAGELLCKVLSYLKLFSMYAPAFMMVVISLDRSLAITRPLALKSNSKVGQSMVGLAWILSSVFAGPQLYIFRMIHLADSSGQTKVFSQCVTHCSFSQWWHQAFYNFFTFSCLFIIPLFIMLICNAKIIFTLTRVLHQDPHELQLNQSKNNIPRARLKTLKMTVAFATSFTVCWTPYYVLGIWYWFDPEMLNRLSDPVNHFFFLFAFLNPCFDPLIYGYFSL
Outline: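 We seeded human GnRHR-expressing HEK293 cells for 18 hours, loaded them with calcium dye for an hour at 37 C, added test compounds, and recorded fluorescence intensity kinetically for three minutes.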

[3] = target: KiSS-1 receptor (Homo sapiens) (UniProt Q969F8); test: Human kisspeptin (KISS1R) small molecule agonists, calcium flux assay in KISS1R-HEK293 cells (AID 1920064; active = well fitted activation curve with a large enough effect in the repeat runs)
Sequence of KiSS-1 receptor (Homo sapiens) (Q969F8 whole entry, looked up): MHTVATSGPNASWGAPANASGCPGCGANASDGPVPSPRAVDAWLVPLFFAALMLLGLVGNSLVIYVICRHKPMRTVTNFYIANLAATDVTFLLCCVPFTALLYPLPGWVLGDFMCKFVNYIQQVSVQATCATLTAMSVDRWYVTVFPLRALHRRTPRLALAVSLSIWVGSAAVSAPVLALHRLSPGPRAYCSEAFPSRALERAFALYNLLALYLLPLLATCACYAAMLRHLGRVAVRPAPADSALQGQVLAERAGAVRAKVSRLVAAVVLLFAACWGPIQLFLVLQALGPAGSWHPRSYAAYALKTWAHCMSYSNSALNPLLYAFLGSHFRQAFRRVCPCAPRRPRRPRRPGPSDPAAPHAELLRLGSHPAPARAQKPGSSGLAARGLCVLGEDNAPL
Outline: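 Kinetic calcium assay, 1 s sampling over 3 min at Ex/Em 480/540, in HEK293 cells engineered with human KISS1R; compounds delivered in DMSO after 1 h dye loading.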

[4] = G protein-coupled receptor (GPCR) small molecule agonists, calcium flux assay: HEK293 wild type cell line counter screen (AID 1920065)
Outline: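 Calcium-sensitive dye, loaded 1 h at 37 C into cells cultured 18 h, reports compound-evoked calcium release as fluorescence (Ex/Em 480/540), measured over 3 min. Agonist mode; 15-point titrations, triplicate.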

[5] = p53 small molecule agonists, cell-based qHTS assay with human liver microsomes: qHTS cell viability counter screen (AID 1963579); note: nearly all actives have a fitted effect of over 45% in size
Outline: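 Metabolic activation used human liver microsomes and NADPH, both 0.5 mg/mL final, over 16 hours at 37 C on p53RE-bla cells (4,000/well). Cytotoxicity measured by CellTiter-Glo luminescence, 30 min at room temperature.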

[6] = p53 small molecule agonists, cell-based qHTS assay with rat liver microsomes: qHTS cell viability counter screen (AID 1963580); note: nearly all actives have a fitted effect of over 45% in size
Outline: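 In HCT-116 cells carrying a p53 response element-bla reporter, compounds were metabolically activated in situ by rat liver microsomes with NADPH over 16 h. Cell ATP content then served as the cytotoxicity measure.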

[7] = p53 small molecule agonists, cell-based qHTS assay: qHTS cell viability counter screen (AID 1963581); note: nearly all actives have a fitted effect of over 45% in size
Outline: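 Following 5 h attachment, HCT-116 p53RE-bla cells took up compound for 16 h at 37 C; the reporter was read with B/G FRET substrate (2 h RT), and viability then via CellTiter-Glo ATP luminescence.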

[8] = target: 5-hydroxytryptamine receptor 2A (Homo sapiens) (UniProt P28223); test: 5-hydroxytryptamine receptor 2A (HTR2A) small molecule antagonists, cell-based qHTS assay (AID 1963586); note: nearly all actives have a fitted effect of over 45% in size
Sequence of 5-hydroxytryptamine receptor 2A (Homo sapiens) (P28223 whole entry, looked up): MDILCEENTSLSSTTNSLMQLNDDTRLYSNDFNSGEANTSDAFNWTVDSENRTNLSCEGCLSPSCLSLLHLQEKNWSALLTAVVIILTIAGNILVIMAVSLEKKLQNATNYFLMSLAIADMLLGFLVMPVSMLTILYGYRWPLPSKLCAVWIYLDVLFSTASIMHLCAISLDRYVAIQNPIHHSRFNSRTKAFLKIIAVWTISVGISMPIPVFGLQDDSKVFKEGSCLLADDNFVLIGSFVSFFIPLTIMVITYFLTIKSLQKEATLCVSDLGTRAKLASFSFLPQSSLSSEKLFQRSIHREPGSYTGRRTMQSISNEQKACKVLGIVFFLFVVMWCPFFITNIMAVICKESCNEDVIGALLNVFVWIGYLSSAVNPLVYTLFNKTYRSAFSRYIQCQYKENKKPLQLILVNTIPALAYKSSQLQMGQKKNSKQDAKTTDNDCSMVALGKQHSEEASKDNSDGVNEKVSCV
Outline: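 Antagonist-mode intracellular calcium assay: DOI (4 nM) added after 5 min compound pre-incubation at room temperature to dye-loaded HTR2A-CHO cells. Fluorescence followed for 3 min, sampled every second.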

[9] = target: 5-hydroxytryptamine receptor 2A (Homo sapiens) (UniProt P28223); test: 5-hydroxytryptamine receptor 2A (HTR2A) small molecule agonists, cell-based qHTS assay (AID 1963587); note: nearly all actives have a fitted effect of over 30% in size
Outline: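 HTR2A-CHO cells, plated 18 h at 37 C/5% CO2, dye-loaded 1 h at 37 C; compounds in DMSO added by pin tool (agonist mode). Intracellular calcium flux read as kinetic fluorescence on FDSS over 2 min at 1 s intervals.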

[10] = target: Muscarinic acetylcholine receptor M1 (Homo sapiens) (UniProt P11229); test: Cholinergic receptor muscarinic 1 (CHRM1) small molecule agonists, cell-based qHTS assay (AID 1963589); note: nearly all actives have a fitted effect of over 35% in size
Sequence of Muscarinic acetylcholine receptor M1 (Homo sapiens) (P11229 whole entry, looked up): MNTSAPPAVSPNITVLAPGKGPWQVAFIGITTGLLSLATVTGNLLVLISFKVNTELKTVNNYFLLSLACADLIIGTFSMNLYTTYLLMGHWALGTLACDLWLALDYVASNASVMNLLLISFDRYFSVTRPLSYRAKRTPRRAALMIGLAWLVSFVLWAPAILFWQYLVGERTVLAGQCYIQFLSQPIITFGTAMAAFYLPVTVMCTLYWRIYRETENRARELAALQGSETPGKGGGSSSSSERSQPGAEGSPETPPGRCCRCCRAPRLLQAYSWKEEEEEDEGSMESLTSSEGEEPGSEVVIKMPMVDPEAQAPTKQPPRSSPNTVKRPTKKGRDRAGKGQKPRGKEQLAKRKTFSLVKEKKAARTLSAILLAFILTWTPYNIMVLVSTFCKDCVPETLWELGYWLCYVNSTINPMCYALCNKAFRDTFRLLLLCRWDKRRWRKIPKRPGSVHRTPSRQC
Outline: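 Measures agonist-induced intracellular calcium rise. Stable human CHRM1 CHO line, 1 h dye load at 37 C, compounds from DMSO, kinetic fluorescence read.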

[11] = cAMP Responsive Elements (CRE) small molecule agonists, cell-based qHTS assay (AID 1963590)
Outline: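 A CRE-responsive beta-lactamase reporter in HEK 293T cells was used. Treatment ran 3 h at 37 C; detection used LiveBLAzer B/G FRET substrate for 2 h at room temperature.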

[12] = cAMP Responsive Elements (CRE) small molecule antagonists, cell-based qHTS assay (AID 1963591; active = well fitted inhibition curve with a large enough effect in the signal ratio in the repeat runs, not every such curve was filed as active; the % refers to the signal ratio)
Outline: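 HEK293T cells carrying a CRE-driven beta-lactamase reporter receive compound and NKH477 (0.25 uM final) for 3 h. Fluorescence from LiveBLAzer B/G FRET substrate is read after 2 h at room temperature.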

[13] = target: Beta-2 adrenergic receptor (Homo sapiens) (UniProt P07550); test: Adrenergic beta2 receptor (ADRB2) small molecule antagonists, cell-based qHTS assay (AID 1963592); note: series mostly up to about 92 µM; nearly all actives have a fitted effect of over 50% in size
Sequence of Beta-2 adrenergic receptor (Homo sapiens) (P07550 whole entry, looked up): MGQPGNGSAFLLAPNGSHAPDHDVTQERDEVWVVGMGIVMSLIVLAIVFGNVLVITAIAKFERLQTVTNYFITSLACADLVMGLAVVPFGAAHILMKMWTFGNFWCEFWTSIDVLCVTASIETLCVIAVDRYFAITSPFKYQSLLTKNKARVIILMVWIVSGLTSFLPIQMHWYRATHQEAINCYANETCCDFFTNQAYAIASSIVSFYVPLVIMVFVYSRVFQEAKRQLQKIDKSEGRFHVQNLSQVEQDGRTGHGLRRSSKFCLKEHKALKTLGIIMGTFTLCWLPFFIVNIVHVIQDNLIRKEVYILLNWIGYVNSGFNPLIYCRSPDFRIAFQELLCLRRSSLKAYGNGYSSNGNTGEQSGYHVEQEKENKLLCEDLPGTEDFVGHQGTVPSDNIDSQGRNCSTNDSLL
Outline: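 Cells (CHO, stable ADRB2 overexpression) incubated 18-20hr at 37C; compounds added from DMSO; agonist mix (1nM isoproterenol, 100uM IBMX, 25uM Ro-20-1724) added; 0.5hr RT; d2-cAMP and anti-cAMP-cryptate added; 1hr RT; 665/615 nm read.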

[14] = target: D(2) dopamine receptor (Homo sapiens) (UniProt P14416); test: Dopamine D2 receptor (DRD2) small molecule agonists, cell-based qHTS assay (AID 1963594); note: nearly all actives have a fitted effect of over 35% in size
Sequence of D(2) dopamine receptor (Homo sapiens) (P14416 whole entry, looked up): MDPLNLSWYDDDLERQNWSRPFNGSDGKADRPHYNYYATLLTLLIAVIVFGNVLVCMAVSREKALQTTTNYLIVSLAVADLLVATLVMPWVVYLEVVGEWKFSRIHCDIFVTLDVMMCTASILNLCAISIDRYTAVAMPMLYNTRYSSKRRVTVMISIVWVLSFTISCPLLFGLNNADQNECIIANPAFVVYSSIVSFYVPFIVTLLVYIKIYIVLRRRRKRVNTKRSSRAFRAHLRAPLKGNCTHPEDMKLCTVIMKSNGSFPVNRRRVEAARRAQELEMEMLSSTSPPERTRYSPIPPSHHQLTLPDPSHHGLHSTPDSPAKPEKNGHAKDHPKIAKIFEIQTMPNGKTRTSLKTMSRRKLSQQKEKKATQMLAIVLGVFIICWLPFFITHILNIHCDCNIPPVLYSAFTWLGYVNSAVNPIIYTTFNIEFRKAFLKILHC
Outline: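 HEK293 cells stably expressing DRD2 were cultured 24 h at 37 C, then given Ro20-1724 (0.1 mM final) and compounds for 10 min at room temperature. NKH477 (200nM) was then added for 30 min. cAMP was read by HTRF.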

[15] = target: D(2) dopamine receptor (Homo sapiens) (UniProt P14416); test: Dopamine D2 receptor (DRD2) small molecule antagonists, cell-based qHTS assay (AID 1963595; active = well fitted inhibition curve with a large enough effect in the signal ratio in the repeat runs, with a control signal flat; the % refers to the signal ratio)
Outline: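 In this cell-based antagonist screen, compounds act for 10 min at room temperature before a 30 min challenge with 12 nM quinpirole and 200 nM NKH477. cAMP is quantified by HTRF competition in DRD2-HEK293 cells containing 0.1 mM Ro20-1724.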

[16] = p53 small molecule agonists, cell-based qHTS assay with rat liver microsomes (AID 1963578)
Outline: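 Metabolic activation by rat liver microsomes and NADPH, each 0.5 mg/mL final, added right after compounds to p53RE-bla reporter cells (4,000/well, plated 5 h earlier). 16 h at 37 C, then LiveBLAzer substrate for 2 h at room temperature in the dark; fluorescence read-out.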

[17] = p53 small molecule agonists, cell-based qHTS assay (AID 1963582; active = well fitted activation curve with a large enough effect in the signal ratio in the repeat runs, not every such curve was filed as active; the % refers to the signal ratio)
Outline: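 In this cell-based concentration-response screen, a p53 response element drives beta-lactamase; cells received DMSO-borne compounds after 5 h culture and were incubated a further 16 h before FRET substrate development.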

[18] = target: Muscarinic acetylcholine receptor M1 (Homo sapiens) (UniProt P11229); test: Cholinergic receptor muscarinic 1 (CHRM1) small molecule antagonists, cell-based qHTS assay (AID 1963588); note: nearly all actives have a fitted effect of over 40% in size
Outline: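 CHRM1-CHO calcium-flux assay, antagonist mode. Cells were seeded 18 h, dye-loaded 1 h at 37 C and given compound for 5 min at RT, then acetylcholine was added at 50nM. FDSS fluorescence was read 3 min; 15 concentrations, three runs.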

[19] = target: Beta-2 adrenergic receptor (Homo sapiens) (UniProt P07550); test: Adrenergic beta2 receptor (ADRB2) small molecule agonists, cell-based qHTS assay (AID 1963593);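 note: CHO cells stably overexpressing human ADRB2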
Outline: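 CHO cells stably over-expressing ADRB2 were plated overnight at 37C, then dosed with compounds plus a stimulation mix containing 100uM IBMX and 25uM Ro-20-1724 for 0.5hr at room temperature. cAMP was measured by HTRF competition, 1hr.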

Measured: Potency

O=S(=O)(O)F
not listed: [16] | [17] | [18] | [19]
inactive: all other assays above

CC(=O)[C@H]1CC[C@H]2[C@@H]3CC[C@H]4C[C@H](O)CC[C@]4(C)[C@H]3C(=O)C[C@]12C
not listed: [5] | [12]
inactive: all other assays above

Fc1ccc(Oc2ccnc3cc(Cl)cc(Cl)c23)cc1
active: [1] 24.3 µM
not listed: [11] | [14] | [17] | [18]
inactive: all other assays above

CCOP(=S)(NC(C)C)Oc1ccccc1C(=O)OC(C)C (stereo not given)
not listed: [11] | [12] | [16] | [17] | [19]
inactive: all other assays above

Nc1ccccc1C(=O)OC/C=C/c1ccccc1
not listed: [5] | [7] | [8] | [11] | [12] | [19]
inactive: all other assays above

CC(C)CC#N
not listed: [12] | [15] | [16] | [17] | [19]
inactive: all other assays above

CC(C)O.CC(C)O.OCCN(CCO)CCO.OCCN(CCO)CCO.[Ti]
not listed: [16] | [17]
inactive: all other assays above
